Results as given in PubChem BioAssay (NCI).
This is part of a sample that, as a whole, favours compounds with a hit. Of some 79,000 tested, about 15% had one in any assay. Active and inactive are the calls of the source. No stated cut-off is given here; in the data, active means growth inhibition above about 70%; inactive means the rest.

Key:
[1] = NCI Yeast Anticancer Drug Screen. Data for the rad52 strain (AID 147);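 further: 0% = growth of vehicle-treated control cultures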; conditions: S. cerevisiae rad52 mutant growth inhibition, hits give high values
In short: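 Growth of repair-deficient yeast cells was compared between compound-treated and vehicle-treated cultures to give percent inhibition.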

[2] = NCI Yeast Anticancer Drug Screen. Data for the wt1 strain (AID 149);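 further: 0% = growth of vehicle-treated wt1 cultures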; conditions: S. cerevisiae wt1 strain (SPY 50644) growth inhibition, hits give high values
In short: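 Each compound is tested on wt1 yeast and the loss of growth versus vehicle gives the inhibition value.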

[3] = NCI Yeast Anticancer Drug Screen. Data for the rad50EPP+ strain (AID 151);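 further: 0% = growth of vehicle-treated control cultures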; conditions: S. cerevisiae rad50 mutant strain, hits give high values
In short: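 Measured: growth inhibition of rad50EPP+ yeast. Reference: vehicle-treated controls. Screen uses strains with defined genetic alterations in DNA damage repair or cell cycle control.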

[4] = NCI Yeast Anticancer Drug Screen. Data for the mgt1 strain (AID 153); conditions: S. cerevisiae mgt1 mutant growth inhibition, hits give high values
In short: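 Compounds were applied to mgt1 mutant yeast, and growth was then compared against vehicle-treated control cultures to give percent inhibition.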

[5] = NCI Yeast Anticancer Drug Screen. Data for the rad50 strain (AID 155);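 further: 0% = growth of vehicle-only cultures of the same strain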; conditions: S. cerevisiae rad50 strain growth inhibition, hits give high values
In short: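 Vehicle-treated cultures provide the reference for the growth inhibition reported for compound-exposed, repair-deficient yeast.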

[6] = NCI Yeast Anticancer Drug Screen. Data for the mec2-1 strain (AID 157); conditions: S. cerevisiae mec2-1 strain, hits give high values
In short: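 Compounds were applied to mec2-1 yeast cells. Their growth was then compared with that of vehicle-treated cultures to give growth inhibition.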

[7] = NCI Yeast Anticancer Drug Screen. Data for the rad14 strain (AID 159);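 further: 0% = growth of vehicle-treated control cultures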; conditions: S. cerevisiae rad14 strain growth inhibition, hits give high values
In short: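 Inhibition of growth is reported for a repair-deficient yeast mutant following compound treatment, calculated relative to cultures that received vehicle.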

[8] = NCI Yeast Anticancer Drug Screen. Data for the sgs1 mgt1 strain (AID 161);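 further: 0% = growth of cultures given vehicle only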; conditions: S. cerevisiae sgs1 mgt1 strain, hits give high values
In short: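 Compounds are added to genetically altered yeast, and growth is compared with cultures given vehicle alone to give percent inhibition.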

[9] = NCI Yeast Anticancer Drug Screen. Data for the CLN2oe strain (AID 163);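 further: 0% = growth of vehicle-only control cultures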; conditions: S. cerevisiae CLN2oe strain, hits give high values
In short: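 Cells of an engineered yeast line with disturbed cell-cycle regulation are treated with compound. Inhibition of growth is then calculated relative to the vehicle-treated reference.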

[10] = NCI Yeast Anticancer Drug Screen. Data for the cln2 rad14 strain (AID 165);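 further: 0% = growth equal to vehicle treated cultures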; conditions: S. cerevisiae cln2 rad14 strain, hits give high values
In short: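 Strain: cln2 rad14 yeast, altered in cell cycle control and DNA damage repair. Read-out: growth inhibition vs vehicle.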

[11] = NCI Yeast Anticancer Drug Screen. Data for the bub3 strain (AID 167); conditions: S. cerevisiae bub3 mutant strain, hits give high values
In short: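 Mutant yeast screening strain plus compound; vehicle-treated cultures serve as the 0% inhibition reference.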

[12] = NCI Yeast Anticancer Drug Screen. Data for the wt2 strain (AID 169); conditions: S. cerevisiae wt2 strain growth inhibition, hits give high values
In short: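 Growth of compound-treated yeast is measured and expressed as inhibition relative to vehicle-only controls.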

[13] = NCI Yeast Anticancer Drug Screen. Data for the mlh1 strain (AID 171);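 further: 0% = growth of vehicle-treated control cultures of the same strain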; conditions: S. cerevisiae mlh1 strain growth inhibition, hits give high values
In short: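 Test agents were incubated with yeast bearing a defined DNA damage repair or cell cycle control alteration; values are growth inhibition normalised to vehicle-treated cultures.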

[14] = NCI Yeast Anticancer Drug Screen. Data for the sgs1 strain (AID 173);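 further: 0% = growth of vehicle-only control cultures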; conditions: S. cerevisiae sgs1 mutant, hits give high values
In short: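 Strain with an altered DNA repair or cell cycle pathway exposed to compound. Growth then measured. Value = inhibition versus vehicle control.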

[15] = NCI Yeast Anticancer Drug Screen. Data for the mlh1 rad18 strain (AID 175); conditions: S. cerevisiae mlh1 rad18 strain growth inhibition, hits give high values
In short: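 A repair-deficient yeast strain is exposed to test compound, and growth is scored relative to vehicle-treated controls.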

[16] = NCI Yeast Anticancer Drug Screen. Data for the rad18 strain (AID 177); conditions: S. cerevisiae rad18 mutant growth inhibition, hits give high values
In short: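 DNA-repair-defective yeast; compound treatment; growth inhibition scored against vehicle.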

[17] = at 5.0 µM (retest, dose inferred, filed as 0.5)
[18] = at 50.0 µM (retest, dose inferred, filed as 5.0)

Measured: growth inhibition

CC[C@](O)(C(=O)O)c1cc2n(c(=O)c1CO)Cc1cc3ccccc3nc1-2
active: [1]; at 1.2 µM 92% | [1]; at 3.7 µM 94% | [1]; at 11.0 µM 95% | [1]; at 33.0 µM 96% | [1]; at 100.0 µM 96% | [2]; at 33.0 µM 92% | [2]; at 100.0 µM 94% | [3]; at 1.2 µM 80% | [3]; at 3.7 µM 93% | [3]; at 11.0 µM 96% | [3]; at 33.0 µM 97% | [3]; at 100.0 µM 98% | [4]; at 33.0 µM 80% | [4]; at 100.0 µM 95% | [5]; at 1.2 µM 95% | [5]; at 3.7 µM 97% | [5]; [17] 97% | [5]; at 11.0 µM 97% | [5]; at 33.0 µM 97% | [5]; [18] 98% | [5]; at 50.0 µM 98.3% | [5]; at 100.0 µM 97% | [6]; at 3.7 µM 82% | [6]; [17] 95% | [6]; at 11.0 µM 94% | [6]; at 33.0 µM 95% | [6]; [18] 98% | [6]; at 50.0 µM 97% | [6]; at 100.0 µM 96% | [7]; at 11.0 µM 81% | [7]; at 33.0 µM 93% | [7]; at 100.0 µM 96% | [8]; [17] 88% | [8]; [18] 97% | [8]; at 50.0 µM 97.2% | [9]; at 11.0 µM 88% | [9]; at 33.0 µM 93% | [9]; at 100.0 µM 96% | [10]; [18] 96% | [10]; at 50.0 µM 87.8% | [11]; at 33.0 µM 91% | [11]; [18] 97% | [11]; at 50.0 µM 96.8% | [11]; at 100.0 µM 95% | [12]; at 11.0 µM 81% | [12]; at 33.0 µM 95% | [12]; at 100.0 µM 94% | [13]; at 11.0 µM 81% | [13]; at 33.0 µM 94% | [13]; at 100.0 µM 97% | [14]; at 11.0 µM 92% | [14]; at 33.0 µM 95% | [14]; at 100.0 µM 97% | [15]; [17] 83% | [15]; [18] 97% | [15]; at 50.0 µM 96.5% | [16]; at 11.0 µM 82% | [16]; at 33.0 µM 93% | [16]; at 100.0 µM 96%
inactive: [2]; at 1.2 µM 0% | [2]; at 3.7 µM 10% | [2]; at 11.0 µM 67% | [4]; at 1.2 µM -1% | [4]; at 3.7 µM 7% | [4]; at 11.0 µM 67% | [6]; at 1.2 µM 14% | [7]; at 1.2 µM 3% | [7]; at 3.7 µM 29% | [9]; at 1.2 µM -7% | [9]; at 3.7 µM 36% | [10]; [17] 66% | [11]; at 1.2 µM -16% | [11]; at 3.7 µM -3% | [11]; [17] 58% | [11]; at 11.0 µM 67% | [12]; at 1.2 µM -3% | [12]; at 3.7 µM 13% | [13]; at 1.2 µM 3% | [13]; at 3.7 µM 21% | [14]; at 1.2 µM 17% | [14]; at 3.7 µM 64% | [16]; at 1.2 µM 4% | [16]; at 3.7 µM 29%

C[C@]12CC[C@H](O)CC1=CC[C@@H]1[C@@H]2CC[C@]2(C)C(=O)CC[C@@H]12
inactive: [1]; at 1.2 µM -54% | [1]; at 3.7 µM -47% | [1]; at 11.0 µM -46% | [1]; at 33.0 µM 69% | [2]; at 1.2 µM -44% | [2]; at 3.7 µM -65% | [2]; at 11.0 µM -70% | [2]; at 33.0 µM 50% | [3]; at 1.2 µM -64% | [3]; at 3.7 µM 4% | [3]; at 11.0 µM 0% | [3]; at 33.0 µM 36% | [3]; at 100.0 µM 65% | [4]; at 1.2 µM -65% | [4]; at 3.7 µM -68% | [4]; at 11.0 µM -62% | [4]; at 33.0 µM 52% | [5]; at 1.2 µM -73% | [5]; at 3.7 µM -41% | [5]; [17] 58% | [5]; at 11.0 µM -57% | [6]; at 1.2 µM -94% | [6]; at 3.7 µM -71% | [6]; [17] 56% | [6]; at 11.0 µM -66% | [7]; at 1.2 µM -57% | [7]; at 3.7 µM -52% | [7]; at 11.0 µM -39% | [8]; [17] -7% | [9]; at 1.2 µM -16% | [9]; at 3.7 µM 2% | [9]; at 11.0 µM 8% | [9]; at 33.0 µM 54% | [10]; [17] 64% | [11]; at 1.2 µM -23% | [11]; at 3.7 µM -36% | [11]; [17] 20% | [11]; at 11.0 µM -17% | [12]; at 1.2 µM -52% | [12]; at 3.7 µM -42% | [12]; at 11.0 µM -37% | [12]; at 33.0 µM 59% | [13]; at 1.2 µM -51% | [13]; at 3.7 µM -81% | [13]; at 11.0 µM -49% | [13]; at 33.0 µM 37% | [14]; at 1.2 µM -75% | [14]; at 3.7 µM -56% | [14]; at 11.0 µM -65% | [15]; [17] 37% | [16]; at 1.2 µM -29% | [16]; at 3.7 µM -24% | [16]; at 11.0 µM -7%
active: [1]; at 100.0 µM 90% | [2]; at 100.0 µM 87% | [4]; at 100.0 µM 96% | [5]; at 33.0 µM 78% | [5]; [18] 98% | [5]; at 50.0 µM 88.5% | [5]; at 100.0 µM 91% | [6]; at 33.0 µM 79% | [6]; [18] 98% | [6]; at 50.0 µM 87.8% | [6]; at 100.0 µM 90% | [7]; at 33.0 µM 77% | [7]; at 100.0 µM 96% | [8]; [18] 80% | [8]; at 50.0 µM 88.1% | [9]; at 100.0 µM 94% | [10]; [18] 75% | [10]; at 50.0 µM 88.5% | [11]; at 33.0 µM 72% | [11]; [18] 78% | [11]; at 50.0 µM 86.2% | [11]; at 100.0 µM 92% | [12]; at 100.0 µM 92% | [13]; at 100.0 µM 97% | [14]; at 33.0 µM 77% | [14]; at 100.0 µM 97% | [15]; [18] 99% | [15]; at 50.0 µM 87.7% | [16]; at 33.0 µM 78% | [16]; at 100.0 µM 95%
